Compounds with a hit are over-represented: about 1.6% of the library has one in this group of screens.
Rev-erbA mod: modulators of Rev-erb alpha DNA binding, primary screen, biochemical, FITC-DNA, fluorescence polarization, uHTS; Nuclear receptor subfamily 1 group D member 1 (Homo sapiens), P20393; Rev-erbα–FITC-DNA binding, 90 min; activity, % at 10 µM; 370,000 tested, 0.79% active;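 active = activity above about 14%, limit read from the data; passing the limit was not always enough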
Target sequence (P20393 whole entry, looked up): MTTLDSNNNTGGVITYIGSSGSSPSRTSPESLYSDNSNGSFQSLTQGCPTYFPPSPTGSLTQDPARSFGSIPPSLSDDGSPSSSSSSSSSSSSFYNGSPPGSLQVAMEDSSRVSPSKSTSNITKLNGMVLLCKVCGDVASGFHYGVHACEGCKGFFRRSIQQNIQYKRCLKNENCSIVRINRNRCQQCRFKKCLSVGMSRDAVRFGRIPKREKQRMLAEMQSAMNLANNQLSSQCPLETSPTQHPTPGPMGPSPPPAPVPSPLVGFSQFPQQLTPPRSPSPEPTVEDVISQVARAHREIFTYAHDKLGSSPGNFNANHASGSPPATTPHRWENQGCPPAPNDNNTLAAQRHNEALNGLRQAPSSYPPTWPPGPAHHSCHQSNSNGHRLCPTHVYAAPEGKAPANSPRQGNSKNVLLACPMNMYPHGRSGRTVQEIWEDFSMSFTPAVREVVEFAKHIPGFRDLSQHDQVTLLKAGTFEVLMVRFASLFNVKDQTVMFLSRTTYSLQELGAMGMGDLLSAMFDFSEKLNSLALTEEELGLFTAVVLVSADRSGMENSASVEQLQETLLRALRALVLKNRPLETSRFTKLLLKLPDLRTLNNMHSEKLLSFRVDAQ
GC-B act: human GC-B receptor activators, primary screen, HEK293 GC-B cells, cGMP TR-FRET, EC30 CNP; Atrial natriuretic peptide receptor 2 (Homo sapiens), P20594; 0% at EC30 CNP, 100% saturating CNP; activation, % at 10 µM; 370,000 tested, 0.11% active;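 active = activation at 10 µM reaching about 35% in either raw or pattern-adjusted values, limit read from the data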
PG9 Ab binder: binders of HIV-1 gp120 antibody PG9, primary screen, biochemical, TR-FRET; HIV-1 gp120 / PG9 antibody interaction; inhibition, % at 6.7 µM; TR-FRET gp120-PG9 antibody binding; 360,000 tested, 0.43% active; AID 624416, 2012; in the data active = inhibition above about 8.5%
V-ATPase pHluor: regulators of yeast V-ATPase proton pumping, primary screen, pHLuorin cytosolic pH fluorescence | S. cerevisiae | response, % at 10 µM | 350,000 tested, 0.37% active | AID 504577, 2011; in the data active = response mostly above about 7.3%, no sharp cut-off; inactive = mostly below about 5.4%; also: actives read high
NPR1 activator: GC-A stimulated cGMP production enhancers – HEK293 GC-A cells, cGMP TR-FRET, EC30 ANP, primary screen; Atrial natriuretic peptide receptor 1 (Homo sapiens), P16066; 0% at EC30 ANP, 100% saturating ANP; activation, % at 10 µM; 370,000 tested, 0.14% active; AID 1671463, 2021; in the data active = activation above about 40%
Rev-erbA confirm: modulators of Rev-erb alpha DNA binding, confirmation, biochemical, FITC-DNA, fluorescence polarization, single point; shares compounds with Rev-erbA mod; 90 min; activation, % at 25 µM; 3,000 tested, 61% active;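 active = activation at or above a set limit, or at least 3 SD above the negative control mean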
RORg counter: modulation of RORgamma DNA binding, dose response, counter-screen for Rev-erb alpha modulator project, biochemical, fluorescence polarization, FITC-DNA | IC50, µM | shares compounds with Rev-erbA mod | purified RORgamma protein-FITC-DNA binding | AID 1259320, 2017 | 910 tested, 8% active;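 active = Compounds whose fitted half-maximal concentration for disrupting protein-DNA binding is below 10 micromolar; the record names Rev-erb in its text, so the target is in doubt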
Hits are given with their value; n = inactive; x = not tested or not shown.

SMILES	Rev-erbA mod	GC-B act	PG9 Ab binder	V-ATPase pHluor	NPR1 activator	Rev-erbA confirm	others
COc1ccc(Nc2c(-c3cccc(OC)c3)nc3nc(C)cc(C)n23)cc1	n	n	n	x	n	x
CCCCCCN1C=CC(=C/C=C(\C#N)C(=O)OCC)C=C1	57.5	n	n	n	n	30.4
CC(C)N1CCCCC(NC(=O)c2ccc(Cl)cc2Cl)C1=O (stereo unspecified)	n	n	x	x	n	x
CCOC(=O)CSc1nc(-c2ccc3c(c2)OCO3)ccc1C#N	19.6	n	n	n	n	17.4
COc1ccc(Cl)cc1-c1cc(C(=O)Nc2ccc(F)cc2)[nH]n1	66.6	n	n	x	n	48.0	RORg counter=n
COc1ccc(C(=O)Nc2ccc3[nH]c(-c4cccc(OC)c4)cc(=O)c3c2)cc1	50.9	n	n	n	n	n
CN(Cc1ccccc1)C(=O)OCc1cn(Cc2cccc(F)c2F)nn1	n	n	x	x	n	x
CCc1noc(C)c1C(=O)Nc1ccc(F)c(F)c1	n	n	n	n	n	x
CCCCC[n+]1ccn(-c2nc3ccccc3nc2[N-]S(=O)(=O)c2ccccc2)c1	n	n	n	n	n	x
CSc1nnc2c3ccccc3n(Cc3ccccc3)c2n1	21.7	n	n	n	n	24.0
OC(c1ccccc1)c1nc(-c2ccc(F)c(Cl)c2)cs1 (stereo unspecified)	15.6	n	n	x	n	n
CCCCCc1nc2c(c(=O)c3ccccc3n2C)c(=O)n1Cc1ccc(OC)cc1	67.0	n	n	n	n	34.1	RORg counter=n
CCN(Cc1ccccc1)C(=O)C1C2C=CC3(CN(Cc4ccccc4)C(=O)C13)O2 (stereo unspecified)	n	n	x	x	n	x
CCN1C(=O)C2(C(C(=O)c3ccc(C)o3)=C(O)C(=O)N2CCCN2CCOCC2)c2ccccc21 (stereo unspecified)	n	n	n	n	n	x
CC(=O)c1cc(NC(=O)c2ccc(Cl)cc2)c(=O)oc1/C=C/N(C)C	26.1	n	n	n	n	28.7
CC(=O)c1ccc(Nc2ccc([N+](=O)[O-])c3nonc23)cc1	n	n	n	n	n	x
COP(=O)(CC(=O)OC(C)(C)C)C(CC(C)C)NC(=O)OCc1ccccc1 (stereo unspecified)	n	n	x	x	n	x
CC(C)(C)c1ccc(S(=O)(=O)N2CCCC(C(=O)NCc3ccco3)C2)cc1 (stereo unspecified)	n	n	x	x	n	x
O=C(CCC(=O)c1ccc(F)cc1)NN1C(=O)NC2(CCCCC2)C1=O	n	n	n	n	n	x
COC(=O)CSc1nnc(-c2c[nH]c3ccccc23)o1	n	n	n	n	n	x
Cc1cc2n(n1)C(c1cn(-c3ccccc3)nc1C)Nc1ccccc1-2 (stereo unspecified)	28.5	n	n	n	n	n
COc1ccc(-c2nnc(-c3cc4ccccc4oc3=O)o2)cc1	24.4	n	n	n	n	24.0
Clc1ccc(-c2nc3ccc(Br)cn3c2Cc2ccccc2)cc1	23.3	n	n	n	n	19.7
O=[N+]([O-])c1ccc(Nc2ccccc2O)c2nonc12	31.8	n	n	n	n	19.6
Cc1ccc(Cc2c(-c3ccc(C)cc3)nc3ccc(Br)cn23)cc1	n	n	n	n	n	x
SMILES	Rev-erbA mod	GC-B act	PG9 Ab binder	V-ATPase pHluor	NPR1 activator	Rev-erbA confirm	others
CCCOc1cccc(C2C(C(=O)c3ccc(C)o3)=C(O)C(=O)N2CCN2CCOCC2)c1 (stereo unspecified)	n	n	n	n	n	x
N#Cc1ccc(/C=C2\CC3(OC(=O)C4CCCCC4)CCCN2C3)cc1 (stereo unspecified)	n	n	x	x	n	x
CCc1nnc(NS(=O)(=O)c2ccc(Nc3ccc([N+](=O)[O-])c4nonc34)cc2)s1	21.4	n	n	n	n	33.1	RORg counter=n
c1ccc(CCSc2nnc(-c3cccnc3)n2Cc2ccccc2)cc1	n	n	x	x	n	x
COC(=O)Cn1cc(/C=C/c2cc[n+](C)cc2)c2ccccc21	54.9	n	n	n	n	63.3	RORg counter=n
CCOC(=O)c1c(C2CC2)csc1NC(=O)COC(=O)c1cnc(Cl)c(Cl)c1	81.0	n	n	n	n	80.3	RORg counter=n
C[C@H]1[C@H](N)CC[C@@]23CCCN2C(=O)CCC[C@@H]13	n	n	x	x	n	x
O=C1c2ccc(-c3ccc(F)cc3OCc3ccccc3)cc2S(=O)(=O)c2cccc(C(=O)N3CCN(c4ncc(Br)cn4)CC3)c21	74.8	n	n	n	n	65.8
COc1ccc2cc(C(=O)Nc3ccc(S(N)(=O)=O)cc3)sc(=O)c2c1OC	26.4	n	n	n	n	37.4	RORg counter=n
CC1(C)Cc2c(c(N3CCCC3)nc3sc(C(=O)Nc4ccccc4)c(N)c23)CO1	50.0	n	n	n	n	43.6	RORg counter=n
CCOc1ccc(NC(=O)c2sc3nc(N4CCOCC4)c4c(c3c2N)CC(C)(C)OC4)cc1	33.4	n	n	n	n	n
Fc1ccc(-c2nc3ccc(Br)cn3c2Cc2ccccc2)cc1	19.7	n	n	n	n	12.8
CC(C)n1nnnc1C1(C)CCCCC(=O)N1Cc1cccc(C(F)(F)F)c1 (stereo unspecified)	n	n	x	x	n	x
CN(C)c1ccc(P(=O)(Nc2cccc(C(F)(F)F)c2)N2CCOCC2)c(NC(=O)c2cccs2)c1 (stereo unspecified)	32.5	n	n	n	n	n
O[C@@H](COc1cccc2ncccc12)CN1CCN(C2c3ccccc3[C@@H]3[C@H](c4ccccc42)C3(F)F)CC1 (stereo partly specified)	n	x	x	x	x	x
Cc1ccc(-c2noc(-c3cc4ccccc4oc3=O)n2)cc1	33.3	n	n	n	n	18.2
Cc1ccc2nc(-c3ccc(NC(=O)CSc4nnc(-c5cccc(Cl)c5)n4Cc4ccco4)cc3)sc2c1	n	n	x	x	n	x
CCCN1C=CC(=CC=C(C#N)C#N)C=C1	27.9	n	n	n	n	n
CCOC(=O)[C@@]12CCC3=C1N(CCC3)C(=O)[C@H](CC(=O)NCc1cccc3ccccc13)C2	n	n	x	x	n	x
O=C(NNc1c2ccccc2nc2ccccc12)c1cccc(O)c1	19.8	n	n	n	n	n

Bioassay records (PubChem)
